Data taken from the supplement of paper PMC12067093, “Discovery and optimisation of a covalent ligand for TRIM25 and its application to targeted protein ubiquitination” (Chemical Science, 2025).
The full data set covers some 21,000 targets. This sample favours those with the largest changes.

Compound: Cc1cc(ccc1-c1ccccc1)C(=O)N1CCCN(CC1)C(=O)CCl [compound 10]
Experiment: probe-labelled cysteine peptide fold change vs DMSO (competition) (log2 fold change); higher = less target engagement (more negative = stronger competition)
Settings: THP-1, incubation time: 4 h
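Further: competitive profiling in live THP-1 cells: cysteine peptides tagged with an iodoacetamide desthiobiotin (IA-DTB) probe, intensity after compound treatment relative to DMSO-treated cells.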

Chain of UniProt Q96D53 (Q96D53 whole entry, looked up): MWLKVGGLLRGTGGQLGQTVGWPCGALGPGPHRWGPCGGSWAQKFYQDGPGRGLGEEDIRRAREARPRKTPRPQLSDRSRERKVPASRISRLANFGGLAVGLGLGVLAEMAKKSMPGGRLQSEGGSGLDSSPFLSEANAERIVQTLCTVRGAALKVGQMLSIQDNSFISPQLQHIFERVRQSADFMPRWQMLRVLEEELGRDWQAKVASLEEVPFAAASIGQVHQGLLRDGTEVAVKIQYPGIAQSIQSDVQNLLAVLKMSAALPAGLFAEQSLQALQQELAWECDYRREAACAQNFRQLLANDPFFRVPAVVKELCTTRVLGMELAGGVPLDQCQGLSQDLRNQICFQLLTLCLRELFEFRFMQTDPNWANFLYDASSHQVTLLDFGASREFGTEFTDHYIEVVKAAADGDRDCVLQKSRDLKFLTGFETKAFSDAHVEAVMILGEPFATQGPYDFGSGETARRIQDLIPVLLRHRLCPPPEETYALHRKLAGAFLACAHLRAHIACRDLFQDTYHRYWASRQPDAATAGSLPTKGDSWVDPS
Chain of UniProt Q9GZR7 (Q9GZR7 whole entry, looked up): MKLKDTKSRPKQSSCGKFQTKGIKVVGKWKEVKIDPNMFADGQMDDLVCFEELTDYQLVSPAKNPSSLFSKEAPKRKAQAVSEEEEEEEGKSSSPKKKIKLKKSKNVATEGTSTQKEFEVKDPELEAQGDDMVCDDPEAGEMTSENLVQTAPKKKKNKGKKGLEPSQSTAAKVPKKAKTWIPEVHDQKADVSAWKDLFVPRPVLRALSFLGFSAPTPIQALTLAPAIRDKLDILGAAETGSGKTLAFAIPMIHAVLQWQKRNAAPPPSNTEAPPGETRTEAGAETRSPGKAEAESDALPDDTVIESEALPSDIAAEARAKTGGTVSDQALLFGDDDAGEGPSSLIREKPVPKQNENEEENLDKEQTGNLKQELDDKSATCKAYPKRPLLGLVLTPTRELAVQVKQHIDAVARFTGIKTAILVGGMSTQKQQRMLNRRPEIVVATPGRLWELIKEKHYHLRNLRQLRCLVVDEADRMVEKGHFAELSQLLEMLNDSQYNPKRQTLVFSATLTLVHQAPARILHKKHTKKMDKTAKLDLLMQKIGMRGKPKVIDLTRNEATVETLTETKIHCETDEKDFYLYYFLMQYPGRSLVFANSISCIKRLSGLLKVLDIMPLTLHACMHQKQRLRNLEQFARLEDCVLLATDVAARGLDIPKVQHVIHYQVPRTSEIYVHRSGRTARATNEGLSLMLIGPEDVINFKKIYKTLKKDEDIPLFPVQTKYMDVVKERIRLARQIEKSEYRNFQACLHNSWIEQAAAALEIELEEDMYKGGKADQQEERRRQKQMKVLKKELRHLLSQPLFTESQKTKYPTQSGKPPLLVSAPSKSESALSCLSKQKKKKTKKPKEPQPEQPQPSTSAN
Chain of UniProt Q9BQ39 (Q9BQ39 whole entry, looked up): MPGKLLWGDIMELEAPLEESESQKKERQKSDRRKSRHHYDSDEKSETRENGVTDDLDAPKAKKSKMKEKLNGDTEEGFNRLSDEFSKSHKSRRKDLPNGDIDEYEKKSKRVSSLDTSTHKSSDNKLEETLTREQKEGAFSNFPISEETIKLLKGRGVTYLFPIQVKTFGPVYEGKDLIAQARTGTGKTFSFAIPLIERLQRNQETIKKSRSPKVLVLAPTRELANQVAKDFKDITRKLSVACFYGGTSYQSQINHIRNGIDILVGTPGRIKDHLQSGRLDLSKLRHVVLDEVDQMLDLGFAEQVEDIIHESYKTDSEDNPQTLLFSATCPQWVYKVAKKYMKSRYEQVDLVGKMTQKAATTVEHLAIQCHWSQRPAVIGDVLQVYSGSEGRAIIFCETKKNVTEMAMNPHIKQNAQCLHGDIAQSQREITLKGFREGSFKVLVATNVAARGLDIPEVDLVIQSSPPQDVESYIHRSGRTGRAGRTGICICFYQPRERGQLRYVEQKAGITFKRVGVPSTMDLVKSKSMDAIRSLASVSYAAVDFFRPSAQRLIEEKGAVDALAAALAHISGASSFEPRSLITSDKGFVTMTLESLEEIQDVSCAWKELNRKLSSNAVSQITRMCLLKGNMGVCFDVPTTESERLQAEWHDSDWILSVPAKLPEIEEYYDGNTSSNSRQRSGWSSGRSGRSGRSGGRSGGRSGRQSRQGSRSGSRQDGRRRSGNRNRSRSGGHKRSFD
Chain of UniProt Q9NVP1 (Q9NVP1 whole entry, looked up): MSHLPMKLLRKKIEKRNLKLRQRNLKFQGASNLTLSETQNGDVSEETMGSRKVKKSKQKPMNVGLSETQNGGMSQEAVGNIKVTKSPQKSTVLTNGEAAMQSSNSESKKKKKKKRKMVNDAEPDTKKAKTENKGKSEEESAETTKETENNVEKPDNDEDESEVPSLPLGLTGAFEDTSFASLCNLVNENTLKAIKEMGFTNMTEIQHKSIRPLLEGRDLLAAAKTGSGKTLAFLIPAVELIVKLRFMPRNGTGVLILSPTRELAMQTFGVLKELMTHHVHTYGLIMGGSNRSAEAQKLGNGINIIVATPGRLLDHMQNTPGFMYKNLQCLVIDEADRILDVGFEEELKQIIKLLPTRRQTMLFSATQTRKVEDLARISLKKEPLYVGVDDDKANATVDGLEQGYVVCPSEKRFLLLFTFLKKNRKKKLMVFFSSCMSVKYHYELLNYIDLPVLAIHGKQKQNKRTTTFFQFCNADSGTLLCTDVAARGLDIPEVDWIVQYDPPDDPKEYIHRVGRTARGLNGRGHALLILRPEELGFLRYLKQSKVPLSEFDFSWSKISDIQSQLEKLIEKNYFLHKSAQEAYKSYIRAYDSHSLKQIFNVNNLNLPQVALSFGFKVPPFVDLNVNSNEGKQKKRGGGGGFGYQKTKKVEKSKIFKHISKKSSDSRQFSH
Chain of UniProt Q9UJU6 (Q9UJU6 whole entry, looked up): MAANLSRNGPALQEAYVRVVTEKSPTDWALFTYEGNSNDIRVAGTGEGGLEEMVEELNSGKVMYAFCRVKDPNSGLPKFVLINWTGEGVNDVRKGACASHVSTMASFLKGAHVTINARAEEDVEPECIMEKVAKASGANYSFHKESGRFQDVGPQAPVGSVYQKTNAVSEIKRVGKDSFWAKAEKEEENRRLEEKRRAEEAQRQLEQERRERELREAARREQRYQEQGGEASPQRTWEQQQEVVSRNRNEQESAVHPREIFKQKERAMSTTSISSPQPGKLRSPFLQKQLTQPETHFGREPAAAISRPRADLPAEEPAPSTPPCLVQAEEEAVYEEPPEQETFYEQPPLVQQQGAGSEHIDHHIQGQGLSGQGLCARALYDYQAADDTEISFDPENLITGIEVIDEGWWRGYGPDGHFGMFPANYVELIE
Chain of UniProt Q92841 (Q92841 whole entry, looked up): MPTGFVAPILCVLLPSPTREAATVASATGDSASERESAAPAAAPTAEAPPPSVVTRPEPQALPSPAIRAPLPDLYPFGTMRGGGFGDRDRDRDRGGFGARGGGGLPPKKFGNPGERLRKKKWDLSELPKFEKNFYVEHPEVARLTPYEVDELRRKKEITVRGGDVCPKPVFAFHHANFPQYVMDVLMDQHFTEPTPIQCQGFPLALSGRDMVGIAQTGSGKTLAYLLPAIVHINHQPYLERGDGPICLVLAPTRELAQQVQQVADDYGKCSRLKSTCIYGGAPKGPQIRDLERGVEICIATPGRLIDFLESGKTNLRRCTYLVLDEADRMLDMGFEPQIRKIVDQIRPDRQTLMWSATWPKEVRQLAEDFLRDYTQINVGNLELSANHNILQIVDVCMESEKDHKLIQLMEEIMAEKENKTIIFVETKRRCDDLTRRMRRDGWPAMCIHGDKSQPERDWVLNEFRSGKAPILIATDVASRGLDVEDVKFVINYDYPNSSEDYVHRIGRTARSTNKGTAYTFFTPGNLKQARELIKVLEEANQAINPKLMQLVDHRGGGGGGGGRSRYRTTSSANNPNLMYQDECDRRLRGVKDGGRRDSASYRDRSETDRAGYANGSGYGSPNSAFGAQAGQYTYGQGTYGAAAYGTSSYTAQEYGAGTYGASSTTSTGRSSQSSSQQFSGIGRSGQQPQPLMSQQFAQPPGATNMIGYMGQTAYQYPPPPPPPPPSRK
Chain of UniProt P04839 (P04839 whole entry, looked up): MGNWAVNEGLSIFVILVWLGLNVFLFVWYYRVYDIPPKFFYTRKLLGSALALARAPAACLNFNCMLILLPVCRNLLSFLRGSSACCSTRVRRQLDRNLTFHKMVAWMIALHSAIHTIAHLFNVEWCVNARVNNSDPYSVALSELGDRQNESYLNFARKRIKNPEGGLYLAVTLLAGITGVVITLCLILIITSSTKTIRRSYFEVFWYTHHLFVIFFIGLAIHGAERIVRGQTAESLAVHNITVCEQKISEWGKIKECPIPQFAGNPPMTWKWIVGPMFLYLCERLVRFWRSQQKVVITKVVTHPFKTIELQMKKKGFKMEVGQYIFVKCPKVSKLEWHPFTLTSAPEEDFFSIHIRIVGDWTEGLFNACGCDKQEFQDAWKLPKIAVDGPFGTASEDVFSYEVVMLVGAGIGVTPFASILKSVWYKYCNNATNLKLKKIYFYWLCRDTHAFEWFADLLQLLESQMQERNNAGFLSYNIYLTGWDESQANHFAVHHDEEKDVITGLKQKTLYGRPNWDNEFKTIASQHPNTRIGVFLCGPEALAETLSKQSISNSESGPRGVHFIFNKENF
Chain of UniProt Q9UBR2 (Q9UBR2 whole entry, looked up): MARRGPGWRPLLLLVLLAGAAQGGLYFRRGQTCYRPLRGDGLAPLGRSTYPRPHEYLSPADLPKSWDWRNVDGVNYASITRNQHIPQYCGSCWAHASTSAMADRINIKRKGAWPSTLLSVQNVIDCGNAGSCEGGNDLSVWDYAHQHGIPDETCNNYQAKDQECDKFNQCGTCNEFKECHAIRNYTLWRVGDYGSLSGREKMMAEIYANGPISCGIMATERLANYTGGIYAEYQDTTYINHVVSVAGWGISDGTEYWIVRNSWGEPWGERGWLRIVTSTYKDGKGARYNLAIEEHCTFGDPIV

Target | probe-labelled cysteine peptide fold change (10 µM) | probe-labelled cysteine peptide fold change (50 µM)
DHX9_Q08211_777_VRPGFCFHLCSR (UniProt Q08211) | -0.231 | -0.0284
CTSZ_Q9UBR2_164_DQECDK (UniProt Q9UBR2) | -0.0913 | -0.207
DKK2_Q9UBU2_214_ICKPVLHQGEVCTK (UniProt Q9UBU2) | -0.0653 | -0.0474
DDX17_Q92841_319_CTYLVLDEADRMLDMGFEPQIR (UniProt Q92841) | 0.023 | -0.374
DDX50_Q9BQ39_242_LSVACFYGGTSYQSQINHIR (UniProt Q9BQ39) | 0.333 | -0.294
DGLUCY_Q7Z3D6-2_165_TTVPCVTHAGFCCPLVVTMRPIPK (UniProt Q7Z3D6) | 0.017 | -0.4
CYBB_P04839_369_IVGDWTEGLFNACGCDK (UniProt P04839) | -0.0879 | 0.149
COPA_P53621_1169_NPTDAYQLNYDMHNPFDICAASYR (UniProt P53621) | 0.178 | 0.397
DBNL_Q9UJU6-3_256_NEQGSTCASLQESAVHPR (UniProt Q9UJU6) | -0.341 | -0.167
COQ8B_Q96D53_508_AHIACR (UniProt Q96D53) | -0.221 | -1.08
DDX18_Q9NVP1_407_ANATVDGLEQGYVVCPSEK (UniProt Q9NVP1) | -0.401 | 0.698
CSMD2_Q7Z408-3_2_CDAHLR (UniProt Q7Z408) | 0.077 | -2.14
CNOT4_O95628_175_AIQCVNNVVVDGR (UniProt O95628) | -0.0308 | -0.303
DDX24_Q9GZR7_570_IHCETDEK (UniProt Q9GZR7) | -0.15 | 0.261
